# Screening data as filed in PubChem.
# This is a sample that favours compounds with a hit; in the whole collection about 1.8% have one here.
# HTT ATP protect: cytoprotection in Huntington HTT-Q103 PC12 cell model. PC12 HTT-Q103 induced, cytoprotection, ATP luminescence, 40 h. Potency, µM (titrated, usually from 56.4 µM), without a hit: cytoprotection (ATP increase), actives largely listed as activators. hit rate 0.14% among 230,000. AID 1471; note: % of control where 0% means no effect; nearly all actives have a fitted effect of over 45% in size
#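 Stable PC12 Q103-GFP cells in serum-supplemented, phenol red-free DMEM; induction by tebufenozide at 100 nM final; compound dose series; cell viability quantified luminescently from ATP.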
# HttQ103 aggreg: mutant huntingtin aggregation inhibition. Potency, µM (titrated, usually from 46.1 µM), without a hit: top-dose activity change, negative = inhibition, usual class: inhibitors. PC12 HttQ103-GFP aggregates, Acumen cytometry, 40 h. hit rate 1.1% among 220,000. AID 1688; note: % is set by controls: 0 for no effect and ±100 for the full control effect; nearly all actives have a fitted effect of over 60% in size
#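 Compounds (qHTS titration) were added to PC12 cells expressing an ecdysone-driven HTT exon 1 Q103–GFP fusion after induction with 100 nM tebufenozide. Aggregate formation was measured as GFP objects in cell lysates.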
# L3MBTL1 inh: inhibitors of human L3MBTL1; AlphaScreen L3MBTL1–H3K9me1 peptide binding; AID 485360; hit rate 0.66% among 230,000; Potency, µM (series often up to 57.1 µM), without a hit: at the top dose activity, negative = inhibition, hits mostly inhibitors; Q9Y468; note: % is set by controls: 0 for no effect and ±100 for the full control effect; nearly all actives have a fitted effect of over 60% in size
# Target sequence (Q9Y468 whole entry, looked up): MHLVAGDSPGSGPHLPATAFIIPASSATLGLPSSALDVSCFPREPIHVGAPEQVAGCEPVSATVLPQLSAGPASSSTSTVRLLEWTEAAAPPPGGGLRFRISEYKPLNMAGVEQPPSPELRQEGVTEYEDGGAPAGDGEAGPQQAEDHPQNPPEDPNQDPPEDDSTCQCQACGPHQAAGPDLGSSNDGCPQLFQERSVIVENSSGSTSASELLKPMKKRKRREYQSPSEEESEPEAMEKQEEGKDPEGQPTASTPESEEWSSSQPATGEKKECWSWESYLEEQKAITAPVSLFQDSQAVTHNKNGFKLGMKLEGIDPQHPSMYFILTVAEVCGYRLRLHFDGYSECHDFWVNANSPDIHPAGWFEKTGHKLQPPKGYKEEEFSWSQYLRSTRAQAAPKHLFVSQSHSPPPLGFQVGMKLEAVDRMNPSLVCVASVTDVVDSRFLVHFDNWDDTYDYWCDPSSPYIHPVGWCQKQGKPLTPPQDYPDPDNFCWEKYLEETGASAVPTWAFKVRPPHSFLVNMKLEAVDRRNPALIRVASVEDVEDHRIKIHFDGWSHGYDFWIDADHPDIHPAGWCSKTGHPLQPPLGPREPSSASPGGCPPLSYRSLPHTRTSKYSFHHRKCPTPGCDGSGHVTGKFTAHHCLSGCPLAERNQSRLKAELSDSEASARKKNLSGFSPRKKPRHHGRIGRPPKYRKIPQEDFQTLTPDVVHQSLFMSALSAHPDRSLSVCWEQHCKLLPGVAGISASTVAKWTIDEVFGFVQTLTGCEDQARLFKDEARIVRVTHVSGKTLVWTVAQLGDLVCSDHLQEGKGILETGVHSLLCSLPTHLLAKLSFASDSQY
#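 AlphaScreen proximity signal between nickel-chelate acceptor and streptavidin donor beads (final 10 ug/mL) reports binding of 50 nM L3MBTL1 to 75 nM biotin-H3 K9me1 peptide; complex incubated with compounds 30 min at room temperature; cefsulodin titration as control.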
# KDM4E inh: inhibitors of human JMJD2E histone demethylase | JMJD2E catalytic domain, FDH-coupled NADH fluorescence (FDH is formaldehyde dehydrogenase) | Potency, µM (doses to about 57.1 µM), for inactives: top-dose activity change, negative = inhibition, hits mostly inhibitors | hit rate 1.6% among 230,000 | AID 2147; active = well fitted inhibition curve with a large enough effect, not every such curve was filed as active; inconclusive = small, poorly fitted or top-dose-only effect, or another doubt; inactive = no such curve, though single readings can be large or run the other way;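 note: 0% = wells with enzyme and -100% = buffer wells without enzyme; nearly all actives have a fitted effect of over 50% in size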
# Active calls of the source: *; ? = inconclusive; . = no result given; ! = a repeat was not active; [ ] = another dose, or the depositor's remark. Unless noted, calls come from the whole dose curve; as a rule, active = well fitted curve in the direction sought with a large enough effect; inconclusive = small, poorly fitted or top-dose-only effect, or another doubt; inactive = no such curve, though single readings can be large; an effect the other way counts as inactive or inconclusive. Potency is the fitted concentration of half-maximal effect.
SMILES,HTT ATP protect,HttQ103 aggreg,L3MBTL1 inh,KDM4E inh
CCN(Cc1ccccc1)c1ccc(N=Nc2nn(C)c(C)c2[N+](=O)[O-])cc1,4%[10 µM],27%,16µM*,8%
COc1ccccc1N1CCN(CCCNc2cc(=O)n(C)c(=O)n2C)CC1,32µM*!,24%,.,-3%
O=C(/C=C/c1ccco1)Oc1cc(Br)cc(/C=N/NC(=O)c2ccccc2O)c1,-78%[10 µM],2.2µM*,-4%,25µM*
O=C1c2ccccc2C(=O)c2c(Nc3ccc(CCO)cc3)ccc(O)c21,10%[10 µM],17%[9.22 µM],5.6µM*,-26%
Cc1csc(=O)n1CCC(=O)OCC(=O)c1c(N)n(CC(C)C)c(=O)n(C)c1=O,.,.,4%,.
Cc1nc2ccccc2c(=O)n1/N=C/c1ccc(O)cc1O,-120%,9%[9.22 µM],-2%,?
Cc1ccc(C(=O)O)cc1N1C(=O)c2cccc3c([N+](=O)[O-])ccc(c23)C1=O,.,.,22µM*,.
CCc1nc(Cl)c(C#N)c2c1CCCC2,2%[10 µM],11µM*,14%,3%
CCN(CC)S(=O)(=O)c1ccc(C(=O)Nc2nnc(CSC)o2)cc1,-8%,?,5%,?
O=C(N/N=C/c1cc([N+](=O)[O-])ccc1O)C12CC3CC(CC(C3)C1)C2,-76%,?,8%,?
CN(C)c1ncc2ncc(=O)n(Cc3cccs3)c2n1,-11%,.,.,.
C=CCn1c(=O)c2c(nc(-c3ccccc3)n2C)n(C)c1=O,-6%,.,.,.
COCc1ccc([C@@H]2C[C@H]3CN(Cc4ccccc4C)C(=O)[C@]34CCCN24)o1,-147%,4.5µM*,-4%,1%
COC(=O)c1ccc(C(/C=C/[C@@H](C)C(=O)N[C@H](C)CO)NC(=O)OCc2ccccc2)cc1 (stereo partly drawn),-33%,.,.,3%
COc1ccccc1Nc1nc(-c2c(C)[nH]c3ccccc23)cs1,22%[10 µM],6%,-8%,28µM*
NNC(=O)c1ccc(O)cc1O,.,6%,-2%,20%
Cc1cc(C)c2c(N)c(C(=O)c3ccccc3)sc2n1,-4%[10 µM],-21%[9.22 µM],23%,90%
CC(=O)O[C@@H]1CC[C@]2(C)[C@H]3CC[C@]4(C)[C@H](C[C@H]5CCCC[C@@]54C(C)=O)[C@@H]3CC(=O)[C@@]2(O)C1,7%,.,.,.
CC(C)n1c(-c2ccc(C(C)(C)C)cc2)n[nH]c1=S,-20%,8.9µM*,-1%,4%
O=C(N/N=C/c1cc([N+](=O)[O-])ccc1O)Nc1ccccc1,0%[10 µM],-12%[9.22 µM],-20%,28µM*
Oc1ccc(CNc2cccc(F)c2F)c2cccnc12,.,.,25µM*,.
CC1=C(C(=O)OCc2ccc3c(c2)OCO3)C(c2ccc(Cl)cc2)NC(=O)N1 (stereo not drawn),-3%,1µM*,-6%,-4%
C[C@@H]1Cc2c(O)c(O)cc(O)c2C(=O)O1,-34%[10 µM],-34%[9.22 µM],.,2µM*
CCN(CC)S(=O)(=O)c1ccc(NC(=O)Nc2cccc(C(F)(F)F)c2)cc1,-63%,16µM*,.,-4%
CC1CCCCC1NC(=O)COC(=O)c1c2c(nc3ccccc13)/C(=C/c1ccco1)CC2 (stereo not drawn),-16%[0.074 µM],31%,?,16µM*
SMILES,HTT ATP protect,HttQ103 aggreg,L3MBTL1 inh,KDM4E inh
O=c1c(-c2ccccc2)nc2cnc(N3CCOCC3)nc2n1Cc1cccs1,7%,.,.,.
CCOC(=O)OCC1OC(C#CC(C)(C)C)C=CC1OC(=O)OCC (stereo not drawn),-3%[10 µM],.,.,.
C[C@](Cc1ccc(O)c(O)c1)(NN)C(=O)O,-31%[1.9 µM],.,.,.
O=c1oc2ccccc2nc1/C=C(O)/C=C\c1ccccc1,-1%[10 µM],?,-9%,20µM*
O=[N+]([O-])/C(C=Nc1ccccc1O)=C\Nc1ccccc1O,-30%[10 µM],-23%[9.22 µM],-15%,13µM*
CCOC(=O)c1ccc(NC(=O)N2CCN(c3ccccn3)CC2)cc1,2%,0.56µM*,.,?
CCCC[C@@H]1C[C@H]1C(NC(=O)c1cccnc1)c1ccc(-c2ccccc2)cc1 (stereo partly drawn),-71%,.,.,-19%
O=[N+]([O-])c1ccccc1CN1CCN(Cc2c[nH]c3ccccc23)CC1,-109%,8.9µM*,1%,?
CCN(CC)S(=O)(=O)c1ccc(C(=O)Nc2nnc(-c3ccco3)o2)cc1,-21%,-30%,.,?
CC(=O)Nc1ccccc1O,.,-2%,0%,-10%
C=CCNC(=O)N1CCc2nc(COc3ccccc3)c3c(c2C1)CO[C@@H](C)C3,-25%[10 µM],.,.,2%[11.4 µM]
COc1ccc(Cl)cc1C(=O)NCCc1ccc(S(=O)(=O)NC(=O)NC2CCCCC2)cc1,-30%,7%,0%,10%
O=C(NNC(=S)NC(=O)C12CC3CC(CC(C3)C1)C2)c1ccncc1,3%[10 µM],3.2µM*,7%,?
COc1ccccc1C(=O)Nc1nnc(-c2ccc3c(c2)CCCC3)o1,-37%,20µM*,4%,?
CC(C)[C@H](NC(=O)OC(C)(C)C)[C@@H](O)CC(=O)OC(C)(C)C,-39%[10 µM],.,.,.
Cc1c(C(=O)NCc2ccc3c(c2)OCO3)oc2ccc(S(=O)(=O)N3CCCCC3)cc12,-27%,-23%,-7%,?
CN(C)c1ccc(/C=C/c2ccc3ccccc3[n+]2C)cc1,-71%[10 µM],2.5µM*,-9%,-21%
C[C@H]1COc2c(N3CCN(C)CC3)c(F)cc3c(=O)c(C(=O)NCc4ccco4)cn1c23,-51%,.,.,?
Cc1sc2ncnc(N3CCN(CCOc4ccc(Cl)cc4)CC3)c2c1C,-35%,2µM*,.,2%
COc1cccc(/C=N/NC(=O)c2cc3c(OC)cccc3[nH]2)c1O,-87%[10 µM],2.2µM*,3%,25µM*
Cc1cc(C)c[n+](C2=C([O-])c3ccccc3C(=O)/C2=N\S(=O)(=O)c2cccs2)c1,-6%[1.9 µM],-11%,-8%,1%
CCN1C(C)=C(C(=O)OC)C(c2ccccc2)N2C(=O)[C@](O)(C(=O)OC)CC(C(C)=O)=C12 (stereo partly drawn),-20%[10 µM],.,.,.
COc1ccccc1NC1=C(N2CCCCC2)C(=O)c2ccccc2C1=O,-49%[10 µM],13µM*,-28%,-25%
S=c1[nH]nc(-c2ccncc2)n1/N=C/C=C/c1ccco1,-28%,?,18µM*,-11%
Cc1n[nH]c(C)c1Cc1c(F)cccc1Cl,9%[10 µM],-12%[9.22 µM],.,3%
CC(N)(Cc1ccc(O)c(O)c1)C(=O)O (stereo not drawn),.,.,.,3.5µM*
CCOC(=O)c1sc(NC(=O)Nc2ccc(Cl)cc2)cc1C,-6%[10 µM],22µM*,5%,-4%
CCCCN(CCCC)CC(O)c1cc(Cl)cc2c1-c1ccc(Cl)cc1/C2=C/c1ccc(Cl)cc1 (stereo not drawn),10%,7%,.,.
CCOC(=O)c1ccc(CC(=O)c2ccc(O)cc2O)o1,4%,-8%,.,-20%
CCN1C(=O)NC(c2ccccc2)C1=O (stereo not drawn),.,.,4%,.
